In PubChem BioAssay (NCATS):
Active and inactive are the calls of the source. Entries that show only a call come without a potency. The call rests on the fitted dose curve; in most records, active means well fitted cell-killing curve with a large enough effect; inconclusive means small, poorly fitted or top-dose-only effect; inactive means flat fitted curve, though single readings scatter.

Assay: Cell Viability - LYMP1-002 - Assay at 24 hr (AID 993)
Details: LYMP1-002 lymphoblastoid cells viability; series mostly up to 92.2 µM
Description: NIH Chemical Genomics Center [NCGC]
NIH Molecular Libraries Screening Centers Network [MLSCN]
National Institutes of Environmental Health Sciences [NIEHS]
National Toxicology Program [NTP]
We have developed a 1536-well cell-based assay for quantitative high throughput screening (qHTS) against a number of cell lines to determine in vitro cytotoxicity of small molecules. This particular assay uses a human lymphoblastoid cell line (LYMP1-002) purchased from Coriell Institute for Medical Research.
NCGC Assay Protocol Summary:
The CellTiter-Glo luminescent cell viability assay (Promega) is a homogeneous method to measure the number of viable cells in culture. The end point readout of this assay is based on quantitation of intracellular ATP, an indicator of metabolic activity, using the luciferase reaction. Luciferase catalyzes the oxidation of beetle Luciferin to oxyluciferin and light in the presence of ATP. The luminescent signal is proportional to amount of ATP present.
Using the CellTiter-Glo luminescent cell viability assay, the amount of cellular ATP was measured in the lymphoblastoid cell line with complete culture medium following compound treatment for 24 hours. The assay was performed in opaque white Kalypsys 1536-well plates. In the screen, tetraoctylammonium bromide was used as positive control. Library compounds were measured for their ability to cause acute toxicity in the cell line, as reflected by a decrease in intracellular ATP levels, in a concentration-dependent manner. […] AC50 values were determined from concentration-response data modeled with the standard Hill equation.
qHTS protocol for CellTiter Glo lymphoblastoid cellular assay
[Step] [Parameter] [Value] [Description]
1. Reagent; 5 uL; 2500 lymphoblastoid cells/well
2. Time; 5 hr; 37 C incubation
4. Controls; 23 nL; Tetraoctylammonium bromide 6.4pM to 92 uM
5. Time; 24 hr; 37 C incubation
6. Reagent; 5 uL; CellTiter Glo reagent
7. Time; 30 min; Room Temperature
8. Detection; Luminescence; Viewlux plate reader
Keywords: cell viability, cytotoxicity, lymphoblastoid cell line, luminescence, NTPHTS, NTPHTS_NCGC, NIEHS, DSSTox, MLSMR, MLSCN, NIH Roadmap, qHTS, NCGC

SMILES | Potency
ClCC(Cl)CCl | inactive
O=C(O)C(Cl)(Cl)Br | inactive
Nc1cccc2ccccc12 | inactive
BrCCc1ccccc1 | inactive
CCBr | inactive
CCN(CC)CCO | inactive
OC[P+](CO)(CO)CO | inactive
C=C(Cl)CSC(=S)N(CC)CC | inactive
O=NN1CCCCC1 | inactive
COc1ccc(C=O)cc1 | inactive
Clc1cccc(Cl)c1Cl | inactive
O=[N+]([O-])c1ccccc1-c1ccccc1 | inactive
Oc1cc(Cl)cc(Cl)c1 | inactive
Nc1ccc(-c2ccc(N)cc2)cc1 | inactive
CN(C)N=O | inactive
CCCCCCCCCCCCCl | inactive
O=C(Cl)c1ccccc1F | inactive
CCCBr | inactive
Oc1c(Cl)cccc1Cl | inactive
Nc1ccc(Oc2ccc(N)cc2)cc1 | inactive

SMILES | Potency
Clc1cc(Cl)c(Cl)c(Cl)c1 | inactive
C=CC=O | inactive
CCSC(=O)N1CCCCCC1 | inactive
Cc1ccc(N)cc1N | inactive
Cc1ccc2c(C)cccc2c1 | inactive
Nc1ncc([N+](=O)[O-])s1 | inactive
BrCC(Br)(Br)Br | inactive
ClC(Cl)(Cl)C(Cl)(Cl)Cl | inactive
CN(C)C(=O)Cl | inactive
Clc1ccc(C(Cl)(Cl)Cl)c(Cl)c1 | inactive
O=[N+]([O-])c1cccc(O)c1 | inactive
COc1ccccc1N | inactive
Nn1cnnc1 | inactive
COc1c(C(C)(C)C)cc([N+](=O)[O-])c(C)c1[N+](=O)[O-] | inactive
c1ccc(NNc2ccccc2)cc1 | inactive
O=S(=O)(O)F | inactive
C=CC(=O)OCCO | inactive
FC(Cl)(Cl)Cl | inactive
CCCCOC(=O)c1ccccc1N | inactive
Brc1ccc(Oc2ccc(Br)cc2Br)c(Br)c1 | inactive
